Structures are written as SMILES. This is part of a sample that, as a whole, favours compounds with a hit. Of some 83,000 tested, about 20% had one in any assay.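 96-well plates, one dose, 48 hours. Percent growth reported; active if below 10.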 Unmarked numbers belong to inactive results. Activity calls are given as the source filed them.

Holding throughout (experiment): NCI-60 one-dose screen, 48 h (100 = growth as untreated, 0 = no growth, -100 = all killed)
One assay relates to SK-MEL-2 melanoma. As to conditions: 10 µM.
The subject of the next assay is EKVX NSCLC. As to conditions: 10 µM.
In a further assay the test system is SN12C renal. As to conditions: 10 µM.
The test system of another assay is UO-31 renal. As to conditions: 10 µM.
For the next assay, the system named is TK-10 renal. As to conditions: 10 µM unless noted.
Another assay concerns ACHN renal. As to conditions: 10 µM.
The test system of another assay is CAKI-1 renal. As to conditions: 10 µM.
In a further assay the test system is A498 renal. As to conditions: 10 µM.
The test system of the next assay is CCRF-CEM leukemia. As to conditions: 10 µM.
The next assay deals with MOLT-4 leukemia. As to conditions: 10 µM.

Turning to `Cc1cc2nc(CO)[nH]c2cc1C`, the growth is 83% in the assay on SK-MEL-2 melanoma; 112% in the assay with EKVX NSCLC; 105% with SN12C renal; 85.8% with UO-31 renal; 131% in the assay with TK-10 renal; 105% in the assay on ACHN renal. Besides, the growth in the assay with CAKI-1 renal is 110%; in the assay on A498 renal it was 101%; with CCRF-CEM leukemia, 93.6%; in the assay on MOLT-4 leukemia, 103%.

Consider `C#CC(C)(O)c1ccc(Cl)cc1` (stereo unspecified), for which the growth is 106% in the assay on SK-MEL-2 melanoma; 98.6% in the assay with EKVX NSCLC; 113% in the assay with SN12C renal; 99.4% with UO-31 renal; 106% with TK-10 renal; 110% in the assay with ACHN renal. Moreover, the growth with CAKI-1 renal was 103%; with A498 renal, 98%; with CCRF-CEM leukemia, 103%; with MOLT-4 leukemia, 107%.

For the molecule `CN(C)C(=O)Oc1cccc([N+](C)(C)C)c1`, the growth is 124% with SK-MEL-2 melanoma; 93.1% in the assay on EKVX NSCLC; 97.8% in the assay on SN12C renal; 98.6% in the assay on UO-31 renal; 125% with TK-10 renal; 97.9% in the assay with ACHN renal. In addition, the growth with CAKI-1 renal was 89.9%; with A498 renal, 95.5%; in the assay with CCRF-CEM leukemia, 113%; with MOLT-4 leukemia it was 102%.

Take `Cn1cnc2nc(Cl)nc(Cl)c21`: the growth with SK-MEL-2 melanoma is -23.4% (active); with EKVX NSCLC it was 104%; with SN12C renal it was 22.4%; in the assay with UO-31 renal, 45.2%; with TK-10 renal, 4.15% (active); in the assay on ACHN renal, 29.4%. The growth in the assay with CAKI-1 renal is -61.6% (active); with A498 renal it was 62.6%; with MOLT-4 leukemia it was 35.8%.

Consider `O=C(O)C(c1ccccc1)C(O)c1ccccc1` (stereo unspecified), for which the growth is 99.6% in the assay on SK-MEL-2 melanoma; 108% in the assay with EKVX NSCLC; 98.2% in the assay with SN12C renal; 94.4% with UO-31 renal; 108% in the assay with TK-10 renal; 96.6% in the assay on ACHN renal. Besides, the growth was 100% in the assay with CAKI-1 renal, 69.8% in the assay with A498 renal, 99.8% with CCRF-CEM leukemia and 87.5% in the assay on MOLT-4 leukemia.

`N#C/C(=C\c1cc(O)c(O)c(O)c1)C(N)=O`: the growth was 123% in the assay on SK-MEL-2 melanoma; 97.4% with EKVX NSCLC; 107% in the assay with SN12C renal; 110% with UO-31 renal; 116% in the assay with TK-10 renal; 96.6% with ACHN renal. Further, the growth in the assay on CAKI-1 renal was 93.6%; with A498 renal it was 119%; in the assay with CCRF-CEM leukemia it was 74%; in the assay on MOLT-4 leukemia, 73.1%.

As for `CSC[C@H](NC(=O)COc1cccc2cnccc12)C(=O)NC(Cc1ccccc1)C(O)C(=O)N1CSC[C@H]1C(=O)NC(C)(C)C` (stereo partly specified), the growth with SK-MEL-2 melanoma is 113%; in the assay with EKVX NSCLC it was 103%; in the assay with SN12C renal, 102%; with UO-31 renal, 94.4%; with TK-10 renal it was 139%; in the assay with ACHN renal, 109%. Further, the growth in the assay on CAKI-1 renal was 95.5%; in the assay on A498 renal, 95.6%; in the assay on CCRF-CEM leukemia, 111%; in the assay on MOLT-4 leukemia, 101%.

Turning to `O=C1C=C(O)C(=O)C=C1O`, the growth in the assay on SK-MEL-2 melanoma is 107%; in the assay with EKVX NSCLC, 102%; in the assay on SN12C renal, 107%; in the assay on UO-31 renal, 79.2%; in the assay on TK-10 renal, 102%; in the assay with ACHN renal, 97.2%. Further, the growth was 97.4% with CAKI-1 renal, 92.4% in the assay on A498 renal and 91.3% in the assay with MOLT-4 leukemia.

Turning to `CCCCC1C(=O)N(c2ccccc2)N(c2ccccc2)C1=O`, the growth in the assay on SK-MEL-2 melanoma is 98.7%; with EKVX NSCLC, 105%; in the assay on SN12C renal it was 96.2%; in the assay on UO-31 renal, 90.4%; in the assay on TK-10 renal, 103%; with ACHN renal, 102%. Moreover, the growth in the assay on CAKI-1 renal was 103%; in the assay on A498 renal, 125%; in the assay on CCRF-CEM leukemia, 95.8%; in the assay with MOLT-4 leukemia, 107%.

In the case of `Cc1cc(=O)cc(C)n1-c1ccccc1`, the growth in the assay with SK-MEL-2 melanoma was 104%; in the assay on EKVX NSCLC, 107%; in the assay on SN12C renal, 89.3%; in the assay on UO-31 renal, 90%; with TK-10 renal it was 96.3%; in the assay with ACHN renal, 102%. Moreover, the growth with CAKI-1 renal was 95%; in the assay with A498 renal it was 103%; in the assay with CCRF-CEM leukemia it was 92.4%; in the assay with MOLT-4 leukemia, 102%.

For the molecule `CC1SC(N)=NC1=O` (stereo unspecified), the growth with SK-MEL-2 melanoma was 111%; in the assay with EKVX NSCLC it was 96.2%; in the assay with SN12C renal, 120%; with UO-31 renal, 92.2%; with TK-10 renal, 108%; with ACHN renal, 108%. Further, the growth in the assay with CAKI-1 renal was 103%; in the assay on A498 renal it was 107%; in the assay on CCRF-CEM leukemia, 99.3%; in the assay with MOLT-4 leukemia, 122%.

Take `CC1=C(/C=C/C(C)=C/C=C/C(C)=C/CO)C(C)(C)CCC1`: the growth in the assay with SK-MEL-2 melanoma was 107%; with EKVX NSCLC, 108%; in the assay on SN12C renal, 104%; in the assay with UO-31 renal, 87.3%; in the assay on TK-10 renal it was 111%; in the assay with ACHN renal it was 106%. Further, the results for the growth in the assay with CAKI-1 renal, in the assay on A498 renal and with MOLT-4 leukemia were 88.6%, 98% and 97.9%, respectively.

With `CC(=O)Nc1ccc(NC(C)=O)c2c1C(=O)c1ccccc1C2=O`, the growth in the assay with SK-MEL-2 melanoma was 103%; in the assay on EKVX NSCLC, 73.5%; in the assay with SN12C renal it was 86.9%; in the assay on UO-31 renal, 59.5%; in the assay with TK-10 renal, 92.6%; in the assay on ACHN renal, 78.8%. The growth is 68.6% in the assay on CAKI-1 renal, 91.1% in the assay on A498 renal and 105% in the assay with MOLT-4 leukemia.

As for `CCOc1ccc(/C=N/N=C(N)N)cc1OCC`, the growth is 113% with SK-MEL-2 melanoma; 91.8% in the assay on EKVX NSCLC; 108% in the assay on SN12C renal; 74.7% in the assay on UO-31 renal; 106% with TK-10 renal; 97.4% with ACHN renal. The growth in the assay on CAKI-1 renal was 95.7%; in the assay on A498 renal, 101%; in the assay on CCRF-CEM leukemia, 95.4%; in the assay with MOLT-4 leukemia it was 87.6%.

On to `CN(C)c1ccc(S(=O)(=O)O)cc1`, for which the growth in the assay on SK-MEL-2 melanoma is 86.2%; in the assay with EKVX NSCLC, 107%; in the assay with SN12C renal it was 105%; in the assay with UO-31 renal, 87.9%; in the assay on TK-10 renal it was 89.2%; with ACHN renal it was 93.9%. For the same molecule, the growth in the assay with CAKI-1 renal is 105%; in the assay on A498 renal it was 94.9%; in the assay on CCRF-CEM leukemia, 95.9%; with MOLT-4 leukemia, 107%.

The values above are taken from PubChem BioAssay (NCI).
